According to PubChem BioAssay AID651791 (National Center for Advancing Translational Sciences (NCATS), 2012):
Results filed as inconclusive are left out. Activity calls are given as the source filed them. Calls follow the shape of the dose curve; as a rule, active = well fitted inhibition curve with a large enough effect; inconclusive = small, poorly fitted or top-dose-only effect; inactive = no such curve, though single readings can be large or run the other way.

assay: InCell qHTS Assay for Inhibitors of the mTORC1 Signaling Pathway in MEF (Tsc2-/-, p53-/-) Cells: Hit Validation; settings: phospho-rpS6 immunofluorescence, 24 h; activity change, negative = inhibition: at 38.3 µM (top of the series);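 also: phospho-S6 Ser235/236 signal normalized to propidium iodide cell count per well; nearly all actives have a fitted effect of over 75% in size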
Potency is read from the fitted curve at half-maximal effect.

Row | SMILES | activity change, negative = inhibition [%] | Potency
1 | CC1=Nc2cc(C(=O)NCCc3ccc(Cl)cc3)ccc2Sc2ccc(C)cc21 | -100 | –
2 | Cc1ccc(C(=O)CC2(O)C(=O)N(Cc3ccccc3)c3ccccc32)c(C)c1 (configuration not stated) | -100 | –
3 | CCCC1=Nc2cc(C(=O)NC3CCCC3)ccc2Sc2ccc(C)cc21 | -100 | –
4 | Cn1nnnc1SCCCNCc1ccccc1OCc1ccc(Cl)cc1 | -12.8 | –
5 | Nc1nc(Nc2ccccc2F)sc1C(=O)c1ccc(Cl)cc1 | -100 | –
6 | CCCCS(=O)(=O)c1oc(-c2cccs2)nc1S(=O)(=O)c1ccccc1 | – | 1.47 µM (active)
7 | COc1ccc(N(C)C(=O)c2cc(S(=O)(=O)N3CCc4ccccc43)cn2C)c(OC)c1 | -100 | –
